Measurements reported in PubChem BioAssay (NCI).
About 79,000 compounds went through this panel and 15% of them were active in at least one assay; those are over-represented in the sample as a whole. Values without a mark were called inactive. Activity calls are given as the source filed them. No stated cut-off is given here; in the data, active means growth inhibition above about 70%; inactive means the rest.

Test: NCI Yeast Anticancer Drug Screen. Data for the mlh1 strain (AID 171);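 further: 0% = growth of vehicle-treated control cultures of the same strain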
Details: S. cerevisiae mlh1 strain growth inhibition, hits give high values
Experimental: Growth inhibition of yeast strains with defined genetic alterations is measured as a screen for potential anti-cancer activity. Selected strains with alterations in DNA damage repair or cell cycle control were exposed to compounds and growth inhibition was measured relative to vehicle treated controls. The strain used in this assay is mlh1

Compound | growth inhibition (at 1.2 µM) | growth inhibition (at 3.7 µM) | growth inhibition (at 11.0 µM) | growth inhibition (at 33.0 µM) | growth inhibition (at 100.0 µM)
COC(=O)C1=C(C)NC(C)=C(C(=O)OCCCN2CCC(c3ccccc3)(c3ccccc3)CC2)C1c1cccc([N+](=O)[O-])c1 (stereo not given) | 1% | 51% | 98% (active) | 98% (active) | 92% (active)
CC1(Cl)CC(O)C2(CC1Br)C1(C)OC1C1OC1(Br)C2(C)C (stereo not given) | -19% | -22% | -18% | 66% | 97% (active)
COc1ccccc1N=NC(C(=O)c1ccccc1)C(=O)c1ccccc1 | -25% | -27% | -1% | 94% (active) | 96% (active)
CC(=O)ON1C(=O)c2cccc3cccc(c23)C1=O | 61% | 91% (active) | 97% (active) | 99% (active) | 98% (active)
Cc1cccc2c(C(O)CBr)cc(-c3ccc(Cl)cc3)nc12 (stereo not given) | -5% | 1% | 98% (active) | 95% (active) | 48%
O=[N+]([O-])c1ccc(=S)[nH]c1 | 0% | 1% | 1% | 52% | 96% (active)
COC(=O)c1ccc(NCC2=CC(=O)C=CC2=O)cc1O | 17% | 51% | 90% (active) | 98% (active) | 94% (active)
CC(=O)Nc1ccc(/C=C(\C#N)c2ccc(C)cc2)cc1 | -20% | -21% | -18% | -6% | -10%
